Common to all, as to test: log2 fold change, soluble protein after heating vs DMSO (PISA); higher = thermal stabilisation; K562 lysate, 10 uM; active = over 0.2 and 3.5 SD of the protein, either way, in both replicates (recomputed)
Compound in assay [1]: C1=CC2=NC=CN=C2C=C1/C=C/3\C(=O)NC(=O)S3
A digest of the protocol: (§1)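 The values are log-two fold changes in thermal stability compared with solvent controls and come from duplicates. They were obtained by TMTpro 16plex LC-MS/MS, with channel sums equalised, on the supernatant after 21,000xg for 90 min. That supernatant came from crude K562 extract at 1 mg/mL protein treated with 10 μM compound for 30 min, heated for 3 min across 48°C-58°C, pooled and brought to 0.5% NP-40 at 4°C.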

Compound in another assay: C=CC(=O)N1CCC[C@@H](n2nc(-c3ccc(Oc4ccccc4)cc3)c3c(N)ncnc32)C1 [ibrutinib]
A digest of the protocol:
as §1

Compound in assay [2]: CC(=O)c1cnc2ccc(-c3cc(Cl)c(O)c(Cl)c3)nc2c1N[C@H]1CC[C@H](CN(C)C)CC1
The gist of the method: as §1

Compound in assay [3]: CC1=C(C2=C(C=C1)C(=O)C3=CC=CC=C3N2CCCN)C
The gist of the method:
as §1

Compound in assay [4]: CC1=CC=C(C=C1)SC2=C3C=C(SC3=CN=C2)C(=O)N
The gist of the method: as §1

Compound in assay [5]: C/C(=N\NC(=O)C1=CC(=CC=C1)S(=O)(=O)N2CCOCC2)/C3=C(C=CC(=C3)Cl)O
A digest of the protocol:
as §1

Compound in assay [6]: C1=CC2=C(C=CC(=C2)/C=C\3/C(=O)NC(=NCC4=CC=CS4)S3)N=C1
The gist of the method: as §1

Compound in assay [7]: C1=CC=C(C=C1)C2=NC(=C(N2)C3=CC=NC=C3)C4=CC(=C(C=C4)Cl)O
The gist of the method: as §1

Compound in assay [8]: C1=CC=C2C(=C1)C3=NNC4=CC=CC(=C43)C2=O
A digest of the protocol:
as §1

Compound in assay [9]: C1CCN(C1)C(=O)NC2=CC=CC(=C2)NC3=NC=C(C(=N3)NCCC4=CN=CN4)Br
A digest of the protocol: as §1

Compound in assay [10]: C1CN(CCC1(CC2=CC=C(C=C2)Cl)N)C3=NC=NC4=C3C=CN4
The gist of the method: as §1

Compound in a further assay: C1COCCN1CCN2C3=CC=CC=C3N=C2NC(=O)C4=CC(=CC=C4)[N+](=O)[O-] [IRAK-1-4 Inhibitor I]
The gist of the method:
as §1

Compound in another assay: CC(C)(C)Cn1c(N)nc2ccc(-c3[nH]c(C(C)(C)C)nc3-c3ccc(F)cc3)nc21 [ralimetinib]
The gist of the method: as §1

Compound in assay [11]: CC(C)(O)CC(=O)NCCn1ccc2ncnc(Nc3ccc(Oc4cccc(C(F)(F)F)c4)c(Cl)c3)c21
The gist of the method: as §1

Compound in assay [12]: CC1=C(C(CC(=O)N1)C2=CC=C(C=C2)C(F)(F)F)C(=O)NC3=C(C=C4C(=C3)C=NN4)F
The gist of the method: as §1

Compound in assay [13]: CC1=C(C=C(C=C1)NC(=O)C2=CC(=CC=C2)N(C)C)NC(=O)C3=CC=C(C=C3)O
The gist of the method:
as §1

Compound in assay [14]: CC1=C(C=C(C=C1)NC(=O)C2=CC(=CC=C2)C(C)(C)C#N)NC3=CC4=C(C=C3)N=CN(C4=O)C
The gist of the method: as §1

Compound in the next assay: C#Cc1cccc(Nc2ncnc3cc(OCCOC)c(OCCOC)cc23)c1 [erlotinib]
The gist of the method:
as §1

Compound in assay [15]: C1=CC(=CC=C1C2=NC3=C(N2)C=C(C=C3)C(=O)N)OC4=CC=C(C=C4)Cl
A digest of the protocol: as §1

Compound in assay [16]: CC(C)C1=C2N=C(C=C(N2N=C1)NCC3=CC=CC=C3)NCCCCCCN
A digest of the protocol:
as §1

Of roughly 8,800 targets only a part is listed; those with a hit were picked by preference. About 0.5% of all pairs of compound and target were hits. A number with no mark means an inactive call.

Sequence of UniProt P28328 (P28328 whole entry, looked up): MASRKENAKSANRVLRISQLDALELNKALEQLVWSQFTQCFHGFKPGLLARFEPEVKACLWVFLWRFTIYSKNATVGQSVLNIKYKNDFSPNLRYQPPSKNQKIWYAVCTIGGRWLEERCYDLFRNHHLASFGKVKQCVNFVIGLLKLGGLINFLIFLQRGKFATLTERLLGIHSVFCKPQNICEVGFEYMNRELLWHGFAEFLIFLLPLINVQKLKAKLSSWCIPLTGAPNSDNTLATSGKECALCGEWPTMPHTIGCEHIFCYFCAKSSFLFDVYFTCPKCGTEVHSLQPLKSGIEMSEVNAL
Sequence of UniProt P60673 (P60673 whole entry, looked up): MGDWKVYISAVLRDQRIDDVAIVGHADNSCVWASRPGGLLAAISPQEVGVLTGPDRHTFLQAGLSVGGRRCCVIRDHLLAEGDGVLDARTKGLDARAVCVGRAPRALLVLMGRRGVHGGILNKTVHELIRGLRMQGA
Sequence of UniProt Q99755 (Q99755 whole entry, looked up): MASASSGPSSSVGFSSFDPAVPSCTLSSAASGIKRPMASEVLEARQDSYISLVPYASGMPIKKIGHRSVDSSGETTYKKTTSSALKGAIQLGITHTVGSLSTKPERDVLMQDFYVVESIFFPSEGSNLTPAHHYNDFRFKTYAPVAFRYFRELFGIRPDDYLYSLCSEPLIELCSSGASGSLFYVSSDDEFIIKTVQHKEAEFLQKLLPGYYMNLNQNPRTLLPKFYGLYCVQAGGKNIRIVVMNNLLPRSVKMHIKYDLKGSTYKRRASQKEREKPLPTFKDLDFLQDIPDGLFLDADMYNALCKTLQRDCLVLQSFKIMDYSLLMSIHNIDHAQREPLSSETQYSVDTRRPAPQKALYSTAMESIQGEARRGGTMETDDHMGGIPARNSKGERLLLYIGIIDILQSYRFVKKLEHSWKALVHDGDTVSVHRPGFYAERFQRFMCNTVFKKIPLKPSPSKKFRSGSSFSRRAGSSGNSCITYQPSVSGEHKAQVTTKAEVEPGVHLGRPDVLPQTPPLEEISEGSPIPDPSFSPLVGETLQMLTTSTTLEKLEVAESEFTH
Sequence of UniProt Q15004 (Q15004 whole entry, looked up): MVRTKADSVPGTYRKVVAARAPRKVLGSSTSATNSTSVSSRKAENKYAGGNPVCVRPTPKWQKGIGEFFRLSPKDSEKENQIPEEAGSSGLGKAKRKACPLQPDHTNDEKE
Sequence of UniProt O94880 (O94880 whole entry, looked up): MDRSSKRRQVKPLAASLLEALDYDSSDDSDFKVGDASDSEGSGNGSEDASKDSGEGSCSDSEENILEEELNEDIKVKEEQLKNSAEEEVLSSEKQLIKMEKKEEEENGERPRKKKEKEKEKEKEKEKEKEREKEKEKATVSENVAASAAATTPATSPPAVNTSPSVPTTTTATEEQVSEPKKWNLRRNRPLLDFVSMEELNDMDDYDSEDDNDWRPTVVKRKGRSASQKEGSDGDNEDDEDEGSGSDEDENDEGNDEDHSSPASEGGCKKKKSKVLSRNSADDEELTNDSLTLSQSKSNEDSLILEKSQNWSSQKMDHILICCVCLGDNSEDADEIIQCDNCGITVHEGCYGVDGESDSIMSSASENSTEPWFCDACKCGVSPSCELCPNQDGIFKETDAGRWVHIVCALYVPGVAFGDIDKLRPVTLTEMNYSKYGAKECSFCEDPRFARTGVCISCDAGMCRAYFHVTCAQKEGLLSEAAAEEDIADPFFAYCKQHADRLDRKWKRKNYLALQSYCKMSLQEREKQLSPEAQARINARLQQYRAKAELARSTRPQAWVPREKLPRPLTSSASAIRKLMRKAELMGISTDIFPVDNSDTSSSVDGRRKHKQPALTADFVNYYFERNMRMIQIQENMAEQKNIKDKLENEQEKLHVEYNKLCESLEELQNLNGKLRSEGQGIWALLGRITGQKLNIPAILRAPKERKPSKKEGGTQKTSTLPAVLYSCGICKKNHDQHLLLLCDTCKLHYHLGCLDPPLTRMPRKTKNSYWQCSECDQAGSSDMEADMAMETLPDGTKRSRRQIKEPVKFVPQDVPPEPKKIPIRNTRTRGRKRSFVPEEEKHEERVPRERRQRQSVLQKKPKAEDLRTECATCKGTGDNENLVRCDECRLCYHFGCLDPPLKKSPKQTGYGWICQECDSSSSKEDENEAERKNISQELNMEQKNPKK
Sequence of UniProt Q9Y4D7 (Q9Y4D7 whole entry, looked up): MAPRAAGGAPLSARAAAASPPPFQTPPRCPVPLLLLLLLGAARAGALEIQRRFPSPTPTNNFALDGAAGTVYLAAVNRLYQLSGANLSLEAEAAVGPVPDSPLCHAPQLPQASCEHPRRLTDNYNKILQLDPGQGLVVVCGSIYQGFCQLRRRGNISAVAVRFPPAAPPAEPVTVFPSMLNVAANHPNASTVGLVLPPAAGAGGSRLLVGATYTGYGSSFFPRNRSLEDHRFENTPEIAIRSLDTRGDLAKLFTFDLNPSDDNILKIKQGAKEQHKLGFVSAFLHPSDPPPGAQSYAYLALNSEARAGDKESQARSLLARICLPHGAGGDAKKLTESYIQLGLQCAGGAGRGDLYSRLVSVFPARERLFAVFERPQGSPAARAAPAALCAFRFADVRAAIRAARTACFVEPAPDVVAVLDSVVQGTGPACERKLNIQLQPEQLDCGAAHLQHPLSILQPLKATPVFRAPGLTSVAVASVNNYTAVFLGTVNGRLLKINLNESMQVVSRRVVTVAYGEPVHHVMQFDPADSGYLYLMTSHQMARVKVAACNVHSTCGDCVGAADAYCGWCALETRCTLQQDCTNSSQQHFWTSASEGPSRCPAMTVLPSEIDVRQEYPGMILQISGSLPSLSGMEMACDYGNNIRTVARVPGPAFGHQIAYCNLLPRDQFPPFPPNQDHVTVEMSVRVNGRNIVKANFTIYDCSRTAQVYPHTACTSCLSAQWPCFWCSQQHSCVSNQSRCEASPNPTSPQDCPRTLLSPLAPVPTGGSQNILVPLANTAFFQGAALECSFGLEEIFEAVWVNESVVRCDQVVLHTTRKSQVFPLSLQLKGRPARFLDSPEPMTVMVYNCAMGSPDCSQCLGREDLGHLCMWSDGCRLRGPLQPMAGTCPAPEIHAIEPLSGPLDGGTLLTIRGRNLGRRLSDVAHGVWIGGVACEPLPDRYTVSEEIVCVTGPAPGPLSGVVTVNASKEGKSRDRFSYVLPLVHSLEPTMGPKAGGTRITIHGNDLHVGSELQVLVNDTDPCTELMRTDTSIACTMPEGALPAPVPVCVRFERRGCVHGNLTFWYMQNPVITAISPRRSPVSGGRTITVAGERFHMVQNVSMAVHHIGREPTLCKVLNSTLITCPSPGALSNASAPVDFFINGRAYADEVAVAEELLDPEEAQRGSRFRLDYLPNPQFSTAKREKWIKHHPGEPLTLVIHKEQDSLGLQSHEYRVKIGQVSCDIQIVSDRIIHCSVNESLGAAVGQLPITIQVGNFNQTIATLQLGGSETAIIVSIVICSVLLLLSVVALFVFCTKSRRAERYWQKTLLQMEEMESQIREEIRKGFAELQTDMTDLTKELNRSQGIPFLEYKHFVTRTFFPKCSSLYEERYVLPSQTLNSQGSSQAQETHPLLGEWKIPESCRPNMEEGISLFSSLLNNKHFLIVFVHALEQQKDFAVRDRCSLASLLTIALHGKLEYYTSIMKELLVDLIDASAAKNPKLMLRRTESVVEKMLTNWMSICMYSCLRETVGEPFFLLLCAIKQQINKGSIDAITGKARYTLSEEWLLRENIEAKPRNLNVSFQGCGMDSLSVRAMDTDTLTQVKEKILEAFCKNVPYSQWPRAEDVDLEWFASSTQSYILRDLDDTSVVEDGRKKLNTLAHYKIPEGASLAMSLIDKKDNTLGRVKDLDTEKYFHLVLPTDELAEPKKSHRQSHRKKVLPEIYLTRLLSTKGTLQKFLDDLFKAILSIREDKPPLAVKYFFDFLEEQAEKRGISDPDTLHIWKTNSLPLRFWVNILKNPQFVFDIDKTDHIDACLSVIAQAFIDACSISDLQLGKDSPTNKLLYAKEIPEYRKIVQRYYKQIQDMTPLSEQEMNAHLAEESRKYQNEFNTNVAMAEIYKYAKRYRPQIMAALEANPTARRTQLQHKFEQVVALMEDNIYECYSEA
Sequence of UniProt Q8TAE6 (Q8TAE6 whole entry, looked up): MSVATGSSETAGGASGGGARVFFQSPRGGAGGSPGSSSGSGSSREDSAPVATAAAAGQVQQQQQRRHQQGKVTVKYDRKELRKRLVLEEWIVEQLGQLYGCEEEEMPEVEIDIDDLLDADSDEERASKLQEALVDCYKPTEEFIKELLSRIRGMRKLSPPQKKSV
Sequence of UniProt Q13362 (Q13362 whole entry, looked up): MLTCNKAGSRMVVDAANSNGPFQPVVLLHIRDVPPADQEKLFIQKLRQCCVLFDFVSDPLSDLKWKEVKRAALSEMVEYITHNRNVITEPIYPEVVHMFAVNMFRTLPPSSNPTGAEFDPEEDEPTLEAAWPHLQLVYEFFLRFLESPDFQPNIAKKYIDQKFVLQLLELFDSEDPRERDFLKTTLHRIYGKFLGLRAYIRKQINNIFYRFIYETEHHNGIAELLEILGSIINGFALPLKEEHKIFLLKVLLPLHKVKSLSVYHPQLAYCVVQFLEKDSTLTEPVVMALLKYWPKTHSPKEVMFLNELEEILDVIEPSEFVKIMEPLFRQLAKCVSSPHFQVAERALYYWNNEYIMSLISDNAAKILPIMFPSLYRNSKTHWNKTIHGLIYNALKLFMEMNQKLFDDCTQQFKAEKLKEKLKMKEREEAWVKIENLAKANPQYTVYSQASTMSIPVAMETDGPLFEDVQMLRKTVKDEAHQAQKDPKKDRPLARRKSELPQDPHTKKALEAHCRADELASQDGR

Turning to PHGDH, A0A286YFE1, the log2 fold change in assay [1] was -0.166; with ibrutinib, 0.032; in [2], 0.084; in assay [3], -0.458; in assay [4], 0.107.

For the target PPP1R14C (UniProt Q8TAE6), the log2 fold change is 0.018 in assay [5]; -0.092 in assay [6]; -0.05 in assay [1]; 0.001 in assay [7]; 0.021 in assay [8]; 0.052 in [9]. The log2 fold change in assay [10] was -0.02; in the assay with IRAK-1-4 Inhibitor I, -0.014; with ibrutinib, 0.067; in assay [2] it was 0.007; with ralimetinib, 0.057; in assay [11] it was 0.042. The log2 fold change was -0.028 in assay [12], -0.097 in [3], -0.123 in assay [13] and 0.068 in assay [4].

PDIA4, A0A499FI48: the values for the log2 fold change in assay [3] and in [14] were -0.017 and -0.066, respectively.

Turning to PREP (UniProt H0Y5Y0), the log2 fold change in assay [2] was -0.051; in assay [4], 0.029.

Consider PPP2R5C isoform 2 (UniProt Q13362), for which the log2 fold change is 0.003 in the assay with erlotinib; 0.044 in assay [5]; 0.024 in [15]; -0.046 in assay [6]; 0.186 in assay [1]; 0.024 in assay [7]. In addition, the log2 fold change in assay [8] was 0.013; with IRAK-1-4 Inhibitor I it was 0.052; in the assay with ibrutinib, -0.145; with ralimetinib it was -0.016; in assay [11], -0.02; in [16] it was 0.02. The log2 fold change in assay [12] is -0.012; in [3], 0; in assay [14] it was -0.155; in assay [13] it was 0.08.

For PEX2 (UniProt P28328), the log2 fold change in the assay with erlotinib is 0.106; in assay [5] it was -0.731 (active); in assay [15] it was 0.068; in assay [6], 0.048; in assay [1], -0.128; in assay [7], 0.082. Also, the log2 fold change is -0.119 in assay [8]; -0.04 with IRAK-1-4 Inhibitor I; 0.017 with ibrutinib; -0.114 in [2]; 0.021 in the assay with ralimetinib; -0.098 in [11]. Moreover, the log2 fold change in [16] is 0.023; in [12] it was 0.14; in assay [3], -0.07; in assay [14], -0.002; in [13], 0.065; in assay [4], 0.035.

On to PIP5K1A (UniProt Q99755), for which the log2 fold change was 0.036 with erlotinib; -0.14 in assay [15]; 0.022 in assay [1]; -0.062 in [7]; -0.195 with IRAK-1-4 Inhibitor I; 0.012 with ibrutinib. Moreover, the log2 fold change was 0.201 in assay [2]; -0.053 with ralimetinib; 0.001 in [11]; 0 in assay [16]; 0.056 in [12]; -0.127 in assay [3]. Further, the results for the log2 fold change in assay [14], in [13] and in assay [4] were 0.105, 0.02 and -0.053, respectively.

For the target PLXND1 (UniProt Q9Y4D7), the log2 fold change was -0.067 with erlotinib; 0.073 in assay [15]; -0.048 in assay [1]; -0.016 in assay [7]; -0.032 in the assay with IRAK-1-4 Inhibitor I; 0.138 with ibrutinib. The log2 fold change was -0.081 in the assay with ralimetinib; -0.07 in assay [11]; 0.046 in assay [16]; -0.023 in assay [12]; 0.112 in assay [3]; -0.033 in assay [14]. Moreover, the log2 fold change in assay [13] is 0.218.

Consider PFN3 (UniProt P60673), for which the log2 fold change in assay [5] was -0.231; in assay [6] it was -0.078; in assay [8] it was -0.162; in assay [9], -0.041; in assay [10], 0.155; in assay [2], 0.042. Besides, the log2 fold change in assay [12] was -0.02; in [14] it was -0.03; in assay [4], -0.02.

As for PPP2CA (UniProt E7ESG8), the log2 fold change in [12] was 0.239.

As for PICALM (UniProt H0YCY1), the values for the log2 fold change (with erlotinib; in assay [15]; in [16]) were -0.09, 0.108 and -0.155, respectively.

For PCLAF (UniProt Q15004), the log2 fold change with erlotinib was 0; in assay [5], -0.026; in assay [15] it was 0.057; in [6], -0.006; in [1] it was -0.059; in [7], -0.015. Also, the log2 fold change is 0.012 in [8]; 0.037 in assay [9]; -0.052 in assay [10]; 0.016 with IRAK-1-4 Inhibitor I; 0.025 with ibrutinib; 0.035 in the assay with ralimetinib. The log2 fold change in [11] is -0.014; in assay [16], -0.011; in assay [12] it was 0.003; in assay [3] it was -0.041; in [14], 0.034; in assay [13], -0.005.

PHF14 (UniProt O94880): the log2 fold change was 0.032 in [5]; -0.01 in [6]; -0.06 in assay [1]; -0.086 in [7]; 0.045 in assay [8]; -0.423 in assay [9]. The log2 fold change in [10] was 0.432; with IRAK-1-4 Inhibitor I, 0.035; with ibrutinib it was -0.014; in [2], 0.03; with ralimetinib it was -0.024; in assay [11], -0.055. In addition, the log2 fold change is 0.454 (active) in assay [12], -0.003 in assay [3], -0.042 in assay [13] and -0.128 in assay [4].

Source of the values: the supplement of paper PMC10849652.
